15 molecules from PubChem BioAssay (NCATS) can be followed below.

In assay [1] the target is Lysosomal acid glucosylceramidase (Homo sapiens) (UniProt P04062). The experiment in a line: Glucocerebrosidase-p2 (AID 348; in the data active = potency below about 10 µM; note: potency is the fitted concentration of half-maximal effect). The conditions noted are these: purified GBA, blue fluorogenic substrate, 40 min. Put shortly:
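Normal human glucocerebrosidase (0.2 nM) with blue fluorogenic substrate (80 uM final) in citrate/phosphate pH 5.9 with 10mM sodium taurocholate, 0.01% tween-20; 40 min RT, NaOH/glycine stop; fluorescence Ex 365/Em 440; AC50 from a titration from 0.6 nM upwards.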

Assay [2] in a line: AP1 Signaling Pathway (AID 357).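 Note: ME-180 reporter cells stimulated with EGF at its EC50 level; % is set by controls: 0 for no effect and ±100 for the full control effect.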 The conditions noted are these: ME-180 AP-1-bla reporter, EGF-induced, beta-lactamase ratio, 5 h; at 7.69 µM (top of the series) unless noted. Put shortly:
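Titration-series screen for positive or negative modulators of EC50 EGF-induced signaling in ME-180 cells carrying an AP-1-driven beta-lactamase reporter. After 5 hours at 37 degrees Celsius, CCF4 460nm/530nm emission ratio gave %Activity; AC50 values derived.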

Assay [3] deals with Cytochrome P450 1A2 (Homo sapiens) (UniProt P05177). Briefly: p450-cyp1a2 (AID 410; calls by dose curve; note: potency is the fitted concentration of half-maximal effect). The conditions noted are these: recombinant CYP1A2, luciferin-ME demethylation, luminescence; series mostly up to 11.4 µM. Put shortly: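 20nM CYP1A2, 100uM Luciferin-ME (=Km), 100mM KPO4; cpd 10 min RT; +NADPH regen, 60 min RT; stop/detect 20 min; luminescence. Normalized to furafylline 57 uM = full inhibition.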

Assay [4] in a line: NFAT Signaling Pathway (AID 444).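 Note: carbachol stimulus at about its EC50 of 1 µM final; % is set by controls: 0 for no effect and ±100 for the full control effect.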 The conditions noted are these: Jurkat NFAT-bla M1, carbachol, beta-lactamase ratio, 5 h; at 7.69 µM (top of the series) unless noted. Put shortly:
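Read-out: CCF4 FRET ratio (460 nm/530 nm) after 1 h RT dye loading, used for %activity and AC50 from titration series. Cells: Jurkat NFAT-β-lactamase/M1 line, treated with compound plus 1 uM carbachol for 5 h, 37 °C.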

Assay [5] can be described thus: Stat Signaling Pathway (AID 446).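 Note: ME-180 cervical cancer cells given 40 pM IL-6 alongside compound; SIE-controlled beta-lactamase reporter measured as 460/530 nm FRET emission ratio; % is set by controls: 0 for no effect and ±100 for the full control effect.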 The conditions noted are these: ME-180 (cervical carcinoma) SIE beta-lactamase reporter, IL-6 stimulated, 5 h; at 7.69 µM (top of the series) unless noted. Put shortly:
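FRET read-out (405 nm excitation, 460/530 nm emission) of a beta-lactamase reporter under a STAT-inducible element in ME-180 cervical carcinoma cells. Cells with compound receive 40 pM IL-6 for 5 h. Values are normalised to AC90 stimulation and AC90 JAK-inhibitor controls.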

Assay [6] addresses Glucocorticoid receptor (Homo sapiens) (UniProt P04150). Briefly: GR-GFP Redistribution (AID 450;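 active = compounds whose dose series gives a full or clear partial fitted curve of increased nuclear translocation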; note: potency is the fitted concentration of half-maximal effect). The conditions noted are these: U2OS GR-GFP nuclear translocation, laser cytometry, 2 h.
The target is the same in assay [7]. Briefly: GR-EFC Redistribution (AID 451; calls by dose curve; note: potency is the fitted concentration of half-maximal effect). The conditions noted are these: CHO-K1 GR-EFC translocation, beta-gal luminescence, 2 h. Put shortly:
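Translocation of GR-ED fusion to nuclear EA restores b-gal, read by luminescence after 1 h room-temperature detection. Engineered CHO-K1 biosensor cells, 1,000/well, exposed 2 h at 37 C to titrations up to 46 uM final.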

Assay [8] has as its target Mitogen-activated protein kinase 10 (Mus musculus) (UniProt Q61831). The experiment in a line: JNK3 AlphaScreen Assay (AID 530).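 Note: kinase came from lysate of stimulated human HepG2 cells; signal reports phosphorylation of biotinylated GST-cJun 1-79 at Ser73 with 10 µM ATP; % is set by controls: 0 for no effect and ±100 for the full control effect.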 The conditions noted are these: JNK3 lysate, c-Jun phosphorylation; series mostly up to 11.4 µM. Put shortly:
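Kinase buffer: 20 mM Tris-HCl pH 7.6, 10 mM MgCl2, 1 mM DTT, 0.1 mM Na3VO4, 0.01% Tween-20; ATP 10 uM. Substrate biotin-GST-cJun(1-79), enzyme from activated HepG2 lysates. Detection by Ser73 phospho-antibody AlphaScreen.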
(In Alpha technology, singlet oxygen from a donor bead excites a nearby acceptor bead.)

For assay [9], the target named is 3',5'-cyclic-AMP phosphodiesterase 4B (Homo sapiens) (UniProt Q07343). Briefly: qHTS Assay for Inhibitors of PDE-IV (AID 607; active = well fitted activation curve with a large enough effect in the main read-out, with a control signal flat, not every such curve was filed as active; note: % of control where 0% means no effect). The conditions noted are these: HEK293 ACTOne CNG channel cells, membrane potential fluorescence; series mostly up to 22.9 µM. Put shortly: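 Cell-based read-out of cAMP via a modified cyclic nucleotide-gated channel and membrane potential dye (535/590 nm) in HEK293 cells expressing PDE4 endogenously. Compounds tested up to 22.9 uM final; 100 uM RO 20-1724 reference.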

SMILES strings stand for the structures. Values without a mark were called inactive. Results filed as inconclusive are left out. Activity calls are given as the source filed them. Unless noted, calls come from the whole dose curve; as a rule, active = well fitted curve in either direction with a large enough effect (not every such curve was filed as active); inconclusive = small, poorly fitted or top-dose-only effect, or another doubt; inactive = flat fitted curve, though single readings scatter.

Sequence of Cytochrome P450 1A2 (Homo sapiens) (P05177 whole entry, looked up): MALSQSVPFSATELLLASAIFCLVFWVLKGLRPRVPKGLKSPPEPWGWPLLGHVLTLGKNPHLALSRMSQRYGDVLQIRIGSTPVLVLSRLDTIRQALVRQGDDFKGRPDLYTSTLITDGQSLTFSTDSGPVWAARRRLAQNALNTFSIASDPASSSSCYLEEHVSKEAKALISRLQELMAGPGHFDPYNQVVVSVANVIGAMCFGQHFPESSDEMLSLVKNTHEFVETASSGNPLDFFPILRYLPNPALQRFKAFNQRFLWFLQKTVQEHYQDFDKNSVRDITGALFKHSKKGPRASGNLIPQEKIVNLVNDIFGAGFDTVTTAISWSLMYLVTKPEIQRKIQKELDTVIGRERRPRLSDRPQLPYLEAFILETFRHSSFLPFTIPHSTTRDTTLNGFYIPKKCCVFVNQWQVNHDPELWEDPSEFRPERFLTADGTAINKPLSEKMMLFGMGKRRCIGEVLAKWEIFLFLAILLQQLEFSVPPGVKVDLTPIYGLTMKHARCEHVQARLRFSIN
Sequence of 3',5'-cyclic-AMP phosphodiesterase 4B (Homo sapiens) (Q07343 whole entry, looked up): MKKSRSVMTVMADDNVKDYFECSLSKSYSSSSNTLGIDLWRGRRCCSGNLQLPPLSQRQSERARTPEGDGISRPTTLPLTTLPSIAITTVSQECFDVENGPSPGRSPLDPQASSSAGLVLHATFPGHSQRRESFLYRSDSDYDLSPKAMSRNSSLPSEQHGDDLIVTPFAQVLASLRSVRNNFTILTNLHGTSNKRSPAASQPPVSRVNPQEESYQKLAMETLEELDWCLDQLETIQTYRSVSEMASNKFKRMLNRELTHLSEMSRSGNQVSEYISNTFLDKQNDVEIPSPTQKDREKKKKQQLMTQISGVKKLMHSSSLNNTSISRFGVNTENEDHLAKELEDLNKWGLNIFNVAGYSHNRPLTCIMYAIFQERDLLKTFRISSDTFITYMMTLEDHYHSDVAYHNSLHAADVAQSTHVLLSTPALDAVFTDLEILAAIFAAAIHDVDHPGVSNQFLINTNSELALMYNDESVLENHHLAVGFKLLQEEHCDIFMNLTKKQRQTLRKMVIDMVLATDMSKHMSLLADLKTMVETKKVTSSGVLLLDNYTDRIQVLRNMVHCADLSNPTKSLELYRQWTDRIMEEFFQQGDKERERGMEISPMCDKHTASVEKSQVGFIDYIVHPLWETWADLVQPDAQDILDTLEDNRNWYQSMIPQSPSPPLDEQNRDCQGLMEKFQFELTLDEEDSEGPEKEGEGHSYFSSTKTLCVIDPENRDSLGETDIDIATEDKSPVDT
Sequence of Glucocorticoid receptor (Homo sapiens) (P04150 whole entry, looked up): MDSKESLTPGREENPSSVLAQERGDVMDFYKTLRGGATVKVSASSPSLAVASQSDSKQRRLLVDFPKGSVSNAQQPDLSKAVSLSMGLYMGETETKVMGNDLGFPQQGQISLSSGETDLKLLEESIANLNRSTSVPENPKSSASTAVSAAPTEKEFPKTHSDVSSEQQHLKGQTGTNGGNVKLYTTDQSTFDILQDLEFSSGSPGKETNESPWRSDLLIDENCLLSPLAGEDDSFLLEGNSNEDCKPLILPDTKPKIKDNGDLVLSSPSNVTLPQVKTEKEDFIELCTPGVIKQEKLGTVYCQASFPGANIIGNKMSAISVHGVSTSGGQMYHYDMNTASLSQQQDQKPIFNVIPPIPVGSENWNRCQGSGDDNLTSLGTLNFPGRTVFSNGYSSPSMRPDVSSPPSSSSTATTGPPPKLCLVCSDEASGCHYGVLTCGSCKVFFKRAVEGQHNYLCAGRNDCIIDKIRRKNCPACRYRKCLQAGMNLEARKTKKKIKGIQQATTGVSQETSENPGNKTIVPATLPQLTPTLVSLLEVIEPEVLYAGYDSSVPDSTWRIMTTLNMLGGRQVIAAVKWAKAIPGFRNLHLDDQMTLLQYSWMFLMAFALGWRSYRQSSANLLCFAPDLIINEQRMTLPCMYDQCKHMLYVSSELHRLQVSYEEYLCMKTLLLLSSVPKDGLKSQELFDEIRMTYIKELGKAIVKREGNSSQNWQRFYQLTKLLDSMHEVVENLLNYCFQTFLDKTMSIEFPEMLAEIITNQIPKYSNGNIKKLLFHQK
Sequence of Lysosomal acid glucosylceramidase (Homo sapiens) (P04062 whole entry, looked up): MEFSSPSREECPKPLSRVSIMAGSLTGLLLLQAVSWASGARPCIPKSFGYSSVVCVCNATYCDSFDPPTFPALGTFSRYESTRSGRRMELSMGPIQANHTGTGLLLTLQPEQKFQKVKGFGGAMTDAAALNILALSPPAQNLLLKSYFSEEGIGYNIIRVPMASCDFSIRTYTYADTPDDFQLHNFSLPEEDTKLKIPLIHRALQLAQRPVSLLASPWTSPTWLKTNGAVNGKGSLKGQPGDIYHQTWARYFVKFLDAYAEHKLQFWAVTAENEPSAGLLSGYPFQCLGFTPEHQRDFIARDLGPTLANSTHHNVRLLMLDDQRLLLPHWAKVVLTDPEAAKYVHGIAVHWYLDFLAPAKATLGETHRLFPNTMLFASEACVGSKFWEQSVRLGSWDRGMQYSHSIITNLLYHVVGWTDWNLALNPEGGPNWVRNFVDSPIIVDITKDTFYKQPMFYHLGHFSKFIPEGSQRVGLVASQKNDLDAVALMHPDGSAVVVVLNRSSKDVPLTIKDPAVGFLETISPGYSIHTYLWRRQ

Take `O=C(NNC(=O)c1ccncc1)c1ccncc1`: the Potency in assay [1] is above 11.4 µM; in assay [6], above 46 µM; in assay [7] it was above 9.22 µM. Besides, the activity change, negative = inhibition in assay [2] is 4.63%; in [4], 6.39%. Besides, the Potency result in assay [3], in [8] and in assay [9] was “inactive” in each case. Also, the activity, negative = inhibition in assay [5] is 2.81%.

For `N[C@@H](CSC(=O)c1ccccc1)C(=O)O`, the Potency is above 11.4 µM in [1], above 46 µM in assay [6] and above 9.22 µM in assay [7]. In addition, the values for the activity change, negative = inhibition in assay [2] and in assay [4] were -5.26% and 3.72%, respectively. For the same molecule, the Potency result in [3], in assay [8] and in assay [9] was “inactive” throughout. For the same molecule, the activity, negative = inhibition in assay [5] is 4.69%.

As to `CC(C)(N=NC(C)(C)C1=NCCN1)C1=NCCN1`, the Potency in assay [1] is above 11.4 µM; in assay [6] it was above 46 µM; in [7] it was above 9.22 µM. For the same molecule, the activity change, negative = inhibition in assay [2] was 3.01%; in [4], 7.08%. For the same molecule, the Potency result in [3], in assay [8] and in assay [9] was “inactive” in each case. The activity, negative = inhibition in [5] is 3.73%.

For the molecule `CN(C)CCOC(=O)c1ccc(N)cc1`, the Potency in [1] is above 11.4 µM; in assay [6], above 46 µM; in assay [7], above 9.22 µM. The activity change, negative = inhibition in assay [2] was 4.6%; in [4], -0.262%. Further, the Potency result in assay [3], in [8] and in assay [9] was “inactive” each time. For the same molecule, the activity, negative = inhibition in assay [5] is -3.48%.

Consider `O=C(O)c1ccc([N+](=O)[O-])c(P(=O)(O)O)c1`, for which the Potency is above 11.4 µM in assay [1], above 46 µM in [6] and above 9.22 µM in [7]. Besides, the activity change, negative = inhibition in [2] was -2.71%; in [4] it was 12.7%. Besides, the Potency result in [3], in assay [8] and in assay [9] was “inactive” in each case. Also, in assay [5], the activity, negative = inhibition was -0.293%.

Consider `Cc1cc(N=Cc2c(CO)cnc(C)c2O)c(N=Cc2c(CO)cnc(C)c2O)cc1C.[Zn]`, for which the results for the Potency in assay [1], in [6] and in [7] were above 11.4 µM, above 46 µM and above 9.22 µM, respectively. Moreover, the activity change, negative = inhibition in assay [2] is -2.68%; in [3] it was -10.4% [at 2.29 µM]; in assay [4], 14.7%. Further, the activity, negative = inhibition in [5] was 7.49%. In addition, the Potency entry in [8] and in assay [9] was “inactive” in each case.

Consider `Nc1nc(SCc2ccccc2Cl)cc(C(=O)O)n1`, for which the Potency was above 11.4 µM in [1], above 46 µM in [6] and above 9.22 µM in assay [7]. The activity change, negative = inhibition was -13.8% in assay [2], 6.2% [at 2.29 µM] in assay [3] and 1.52% in [4]. For the same molecule, the activity, negative = inhibition in [5] was 4.58%. Further, the Potency entry in assay [8] and in assay [9] was “inactive” each time.

Consider `CN1CCN(CCCBr)CC1`, for which the Potency is above 11.4 µM in assay [1], above 46 µM in [6] and above 9.22 µM in assay [7]. The activity change, negative = inhibition in [2] was 5.14%; in assay [4], 10.6%. The Potency result in [3], in [8] and in [9] was “inactive” throughout. Besides, the activity, negative = inhibition in assay [5] is -3.86%.

On to `CC(C)(C)c1cc2c(O)c(c1)Cc1cc(C(C)(C)C)cc(c1O)Cc1cc(C(C)(C)C)cc(c1O)Cc1cc(C(C)(C)C)cc(c1O)Cc1cc(C(C)(C)C)cc(c1O)Cc1cc(C(C)(C)C)cc(c1O)Cc1cc(C(C)(C)C)cc(c1O)Cc1cc(C(C)(C)C)cc(c1O)C2`, for which the Potency in assay [1] is above 11.4 µM; in assay [6], above 46 µM; in assay [7], above 9.22 µM. For the same molecule, the activity change, negative = inhibition is 6.61% in assay [2] and -14.8% in assay [4]. Moreover, the Potency result in assay [3], in assay [8] and in assay [9] was “inactive” in each case. Further, the activity, negative = inhibition in assay [5] was -5.63%.

For `N[C@H](C(=O)O)[C@@H](O)c1cnc[nH]1`, the Potency in [1] was above 11.4 µM; in assay [6], above 46 µM; in assay [7], above 9.22 µM. The activity change, negative = inhibition in [2] is 6.1%; in [4], -4.22%. Besides, the Potency result in assay [3], in assay [8] and in [9] was “inactive” each time. Further, in assay [5], the activity, negative = inhibition was 2.54%.

`N[C@@](CC(=O)O)(Cc1ccccc1)C(=O)O`: the values for the Potency in [1], in assay [6] and in [7] were above 11.4 µM, above 46 µM and above 9.22 µM, respectively. Besides, the activity change, negative = inhibition is -6.1% in assay [2], -13.4% [at 2.29 µM] in [3] and 0.819% in assay [4]. Also, the activity, negative = inhibition in [5] was 6.06%. In addition, the Potency result in [8] and in assay [9] was “inactive” each time.

Consider `O=C(O)[C@@H]1CS[C@@]2(CCCN(Cc3ccccc3)C2)N1`, for which the Potency is above 11.4 µM in assay [1], above 46 µM in assay [6] and above 9.22 µM in [7]. Moreover, the activity change, negative = inhibition in [2] was 8.03%; in [3], -12% [at 2.29 µM]; in assay [4], 18.2%. Besides, in assay [5], the activity, negative = inhibition was 2.47%. The Potency result in [8] and in assay [9] was “inactive” throughout.

With `CC[C@@H](CS(=O)(=O)O)[N+](=O)[O-]`, the Potency in [1] is above 11.4 µM; in [6], above 46 µM; in assay [7], above 9.22 µM. The results for the activity change, negative = inhibition in assay [2] and in assay [4] were 7.92% and 19.9%, respectively. Further, the Potency entry in assay [3], in assay [8] and in assay [9] was “inactive” in each case. Further, the activity, negative = inhibition in assay [5] is 10.6%.

Take `Nc1ccc(N=Nc2c(S(=O)(=O)O)cc3ccccc3c2S(=O)(=O)O)cc1`: the Potency in assay [1] was above 11.4 µM; in [6] it was above 46 µM; in assay [7], above 9.22 µM. Moreover, the activity change, negative = inhibition in assay [2] is -5.64%; in assay [3] it was -20.9% [at 2.29 µM]; in assay [4], 11.9%. Moreover, the activity, negative = inhibition in assay [5] was 6.7%. In addition, the Potency entry in [8] and in assay [9] was “inactive” throughout.

In the case of `O=C(O)c1cccc(SSc2cccc(C(=O)O)c2)c1`, the Potency was above 11.4 µM in [1], 5.01 µM (active) in assay [3], above 46 µM in [6] and above 9.22 µM in assay [7]. Moreover, the activity change, negative = inhibition was 0.262% in [2] and 17.5% in assay [4]. For the same molecule, the activity, negative = inhibition in assay [5] is -14.5%. Also, the Potency entry in assay [8] and in [9] was “inactive” in each case.
